In PubChem BioAssay:

Target: Homeobox protein Hox-A13 (Mus musculus) (UniProt Q62424)
Assay: disruptors of Hoxa13 oligonucleotide interaction – biochemical, fluorescence polarization, labeled oligonucleotide, primary screen (AID 1185)
Settings: Hoxa13:DNA binding, 15 min, higher = more signal, called active from +8 up or from −8 down

Sequence of Homeobox protein Hox-A13 (Mus musculus) (Q62424 whole entry, looked up): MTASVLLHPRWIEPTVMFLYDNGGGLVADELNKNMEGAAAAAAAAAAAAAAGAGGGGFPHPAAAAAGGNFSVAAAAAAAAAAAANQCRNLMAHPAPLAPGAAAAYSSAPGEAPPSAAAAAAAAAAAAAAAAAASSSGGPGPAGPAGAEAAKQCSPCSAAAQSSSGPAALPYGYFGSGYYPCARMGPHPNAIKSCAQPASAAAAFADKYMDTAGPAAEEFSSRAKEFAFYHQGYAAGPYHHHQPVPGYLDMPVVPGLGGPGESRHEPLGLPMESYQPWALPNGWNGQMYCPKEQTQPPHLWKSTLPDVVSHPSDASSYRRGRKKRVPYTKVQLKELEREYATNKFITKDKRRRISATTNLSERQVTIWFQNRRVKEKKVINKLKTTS

z-score, inactive:
CN(C)CCCCNC(=O)[C@H]1C[C@H]2C(=O)NCC(=O)N2[C@H]1c1ccc(O)cc1 -4.67
CC(C)=CCCC(C)=CC(O)C1C=CC2C(=O)NC(=O)C2N1Nc1ccc(Cl)cc1Cl (stereo not given) -3.59
COc1cc(OC)c(C(O)C2C=CC3C(=O)N(c4ccccc4)C(=O)C3N2Nc2ccc(C(C)C)cc2)cc1Br (stereo not given) -1.37
CCN(CC)c1ccc(N2CC=CC34O[C@@H]5C=CCCOC(=O)C5[C@H]3C(=O)N(C(C)CO)[C@@H]4C2=O)cc1 (stereo not given in full) -6.31
CCOC(=O)C1=CCC(c2cc3ccccc3[nH]2)N(CCN2CC(C(=O)OCC)=CCC2c2cc3ccccc3[nH]2)C1 (stereo not given) -3.81
COc1ccc([Si](C)(C)[C@H]2[C@H](CC(=O)N3Cc4ccccc4C[C@H]3CO)O[C@@]3(C(=O)N(C)c4c(Br)cc(C)cc43)[C@@H]2C)cc1 -4.14
CN1C(=O)[C@@H]2[C@@H](CC(COc3ccccc3)=C3[C@@H](CCc4ccccc4)OB(O)C[C@@H]32)C1=O -6.67
CN1C(=O)C2C(C1=O)C1C=C(CCCO)C2C(C2CC2)N1Cc1cccc(OC(F)(F)F)c1 (stereo not given) -7.06
COc1ccc(C(=O)Nc2cccc(CN3C(=O)[C@]4(O[C@H](CC(=O)N5Cc6ccccc6C[C@H]5CO)[C@@H]([Si](C)(C)c5ccc(OC)cc5)[C@@H]4C)c4ccccc43)c2)cc1 -2.35
CN(C)C(=O)[C@@]1(Cc2ccccc2CN=[N+]=[N-])COC(c2ccc(OCCCO)cc2)=N1 -5.02
COc1ccc(C(=O)Nc2cccc(CN3C(=O)[C@@]4(O[C@@H](CC(=O)N5CCC[C@H]5CO)[C@H]([Si](C)(C)c5ccc(OC)cc5)[C@H]4C)c4ccccc43)c2)cc1 -2.8
O=C(NCCN1CCOCC1)[C@@H]1c2ccccc2C(=O)N(Cc2ccccc2C(F)(F)F)[C@H]1c1ccc(CO)cc1 -3.55
C=CC1c2cc(O)c(OC)cc2CCN1C (stereo not given) -3.83
COC(=O)[C@@]1(Cc2ccc(OC)cc2)[C@H]2c3cc(C(=O)N4CCCC4)n(Cc4ccc(Cl)c(C(F)(F)F)c4)c3C[C@H]2CN1C(=O)c1ccccc1 0.806
COc1ccc(C(=O)Nc2ccc3c(c2)[C@@]2(O[C@H](CCO)[C@@H]([Si](C)(C)c4ccc(OC)cc4)[C@@H]2C)C(=O)N3Cc2ccccc2)cc1 -1.54
Cc1ccc(S[C@]2(C(=O)NCc3ccccc3)CC(=O)N(Cc3ccccc3C(F)(F)F)[C@@H]2c2ccc(CO)cc2)cc1 0.0133
CC1CC/C=C\[C@H]2OC34C=CCN(c5ccc6ccccc6c5)C(=O)[C@H]3N(C(C)CO)C(=O)[C@@H]4C2C(=O)O1 (stereo not given in full) -4.97
Cc1ccc(N2C(=O)c3ccccc3[C@](C)(C(=O)NCCCN(C)C)[C@@H]2c2ccc(CO)cc2)nc1 -2.55
CCCC[C@H]1OB(O)C[C@H]2C1=C(COc1ccccc1)C[C@H]1C(=O)C=CC(=O)[C@H]12 -5.45
CC(C)C(=C=CC[C@H](O)c1ccccc1OCCO)C[C@H](O)COCc1ccccc1 -4.94
COC(=O)[C@@]1(Cc2ccc(OC)cc2)[C@H]2c3cc(C(=O)N4CCCC4)n(Cc4ccc(C(F)(F)F)nc4)c3C[C@H]2CN1C(=O)c1ccccc1 -5.12
Cc1ccc(F)cc1S(=O)(=O)N[C@H]1CCN(Cc2ccc(OC(C)C)cc2)C1 -5.72
CC(C)C(=C=CC[C@H](O)c1ccccc1OCCO)C[C@H](O)c1cc(Cl)cc(Cl)c1O -4.67
C=C1C(=O)C=C2CN(C(=O)c3ccccc3)[C@@](Cc3ccc(OC)cc3)(C(=O)OC)[C@@H]12 -3.61
COc1ccc(C(=O)Nc2ccc(CN3C(=O)[C@@]4(O[C@@H](CCn5cc(CCO)nn5)[C@H]([Si](C)(C)c5ccc(OC)cc5)[C@H]4C)c4ccccc43)cc2)cc1 -3.79
